Assay outcomes deposited in PubChem by National Center for Advancing Translational Sciences (NCATS).
Only some compounds are listed: those with a hit (about 2.6% of all), similar ones and a draw of the others.
Cruzain noTriton: inhibitors of Trypanosoma cruzi cruzain without detergent; AID 1476; Potency, µM, for inactives: max response, negative = inhibition, actives largely listed as inhibitors; actives 2.3% (n = 200,000); purified cruzain, Z-FR-AMC fluorescence, no detergent;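 further: plate controls were enzyme without inhibitor for no effect and buffer without enzyme for full effect; nearly all actives have a fitted effect of over 40% in size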
Target sequence (P25779 123-467 limits assumed): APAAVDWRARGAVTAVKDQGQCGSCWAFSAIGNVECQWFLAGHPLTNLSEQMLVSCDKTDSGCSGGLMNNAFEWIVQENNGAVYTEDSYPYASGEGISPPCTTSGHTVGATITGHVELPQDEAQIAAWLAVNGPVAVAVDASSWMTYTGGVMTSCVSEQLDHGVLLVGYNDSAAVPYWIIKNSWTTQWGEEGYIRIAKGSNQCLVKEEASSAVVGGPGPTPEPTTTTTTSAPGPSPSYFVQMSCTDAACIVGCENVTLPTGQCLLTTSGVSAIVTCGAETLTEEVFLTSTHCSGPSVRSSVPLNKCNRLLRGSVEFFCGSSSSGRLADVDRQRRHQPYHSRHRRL
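Detergent-free condition (0.00005% Triton X-100) in acetate buffer pH 5.5 with DTT. 1.5 nM enzyme and compound were pre-mixed 15 min, then 2 uM Z-FR-AMC substrate added; reaction progress from fluorescence change between first and third reads (60 s).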
Cruzain Triton: cruzain (T. cruzi) inhibition with detergent | P25779 | purified cruzain, Z-FR-AMC fluorescence, 0.01% Triton | Potency, µM, for the others: max response, negative = inhibition, most hits filed as inhibitors | actives 0.43% (n = 200,000);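 further: plate controls were neutral wells for no effect and buffer without enzyme for full effect; nearly all actives have a fitted effect of over 40% in size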
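In this qHTS format, compounds are incubated with 1.5 nM cruzain for 15 min at room temperature before 2 uM Z-FR-AMC is added. Release of AMC is followed at 360/450 nm, and progress is taken as the 60 s fluorescence difference.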
An asterisk follows results filed as active; ? = inconclusive. The call rests on the fitted dose curve; in most records, active means well fitted curve in the direction sought with a large enough effect; inconclusive means small, poorly fitted or top-dose-only effect, or another doubt; inactive means no such curve, though single readings can be large; an effect the other way counts as inactive or inconclusive. Potency means the concentration at half of the fitted maximal effect.

SMILES	Cruzain noTriton	Cruzain Triton
CCC(=O)N1CCc2cc(Br)cc(S(=O)(=O)N3CCC(C(=O)Nc4cccc(C)c4)CC3)c21	-2.1%	-2.3%
Cc1ccc(Cl)cc1NC(=O)Cn1c(=O)cc(C)c2c(C)nn(C)c21	-9.7%	1.6%
O=C(Cc1ccc(Cl)cc1)Nc1ccccc1Sc1ccccc1	-17.0%	-8.0%
CS(=O)(=O)Nc1cccc(-c2cc(NCc3ccccc3)ncn2)c1	-1.1%	-2.7%
ClC1=C(Cl)C2(Cl)C3C(Cl)C(Cl)CC3C1(Cl)C2(Cl)Cl (stereo not drawn)	-7.5%	6.6%
O=C(c1ccc(Cl)c(Cl)c1)c1cnc(Nc2ccccc2)s1	20µM*	4.8%
CN1CCN(c2ncc3nc(-c4cn(C)c5ccccc45)c(=O)n(-c4ccccc4)c3n2)CC1	-17.5%	2.6%
CCc1ccccc1NC(=O)COc1ccc2c(=O)c(Oc3cc(C)ccc3C)coc2c1	?	-4.8%
Cc1ccc(Cl)cc1NC(=O)c1cc(CN2CCCC2)on1	-1.0%	-1.6%
O=C(Nc1cccc(C(F)(F)F)c1)Nc1ccc(N2CCCC2)c(S(=O)(=O)Nc2ccccc2Cl)c1	6.31µM*	-0.1%
O=C(O)[C@@H](c1ccccc1)N1Cc2ccccc2C1=O	15.8µM*	-27.3%
Cc1cccc(OC(=O)CSc2nnc(-c3cccs3)o2)c1C	-5.9%	-3.1%
Cc1oc2ccc(O)c(CN3CCN(C)CC3)c2c1C(=O)Nc1ccccc1	-15.5%	-2.9%
O=C(Nc1ccc(Cl)c(C(F)(F)F)c1)C(Cc1ccccc1)NS(=O)(=O)c1cccc2nsnc12 (stereo not drawn)	20µM*	-9.4%
Cc1ccc(NC(=O)Cn2c(=O)n(CC(=O)NCCc3ccccc3)c(=O)c3ccccc32)cc1C	-8.4%	-1.5%
O=C(N/N=C\C=C\c1ccco1)c1cc(-c2ccc3ccccc3c2)n[nH]1	15.8µM*	-10.3%
COc1ccccc1N1Cc2ccccc2C1	15.8µM*	-3.7%
NC(N)=N[C@H](CC(=O)O)c1ccccc1	21.8%	5.5%
CCc1cc2ccccc2nc1SCC(=O)Nc1cc(C)on1	-7.9%	1.3%
CCOc1ccc(NC(=O)/C=C/c2ccc(OC)cc2)c([N+](=O)[O-])c1	3.98µM*	14.1µM*
CCCCn1c(/C=N/Nc2nc3ccccc3[nH]2)nc2ccccc21	?	-11.5%
COc1ccc(Oc2ncc3nc(-c4cccs4)c(=O)n(Cc4cccc(OC)c4)c3n2)cc1	12.6µM*	2.4%
Clc1cccc(N2CCN(c3nc4ccccc4n4nnnc34)CC2)c1	20µM*	-3.0%
Cc1cccc(CNC(=O)c2cnc3c(-c4cccc(C)c4)c(C)nn3c2C)c1	-1.2%	-1.0%
CCOc1ccc(-c2cc(C(=O)Nc3ccc4c(c3)OCCO4)c3ccccc3n2)cc1	?	-5.5%
SMILES	Cruzain noTriton	Cruzain Triton
CCOC(=O)c1cc(-c2ccc(F)cc2)n(CCC(=O)NCCc2ccc(C)cc2)c1C	?	-8.5%
COC(=O)c1c(NC(=O)c2c(C)noc2C)sc2c1CCCCCC2	-3.9%	5.4%
Cc1c(Cl)cccc1NC(=O)CN1C(=O)COc2ccc(S(=O)(=O)N3CCOCC3)cc21	-3.3%	0.2%
COc1cccc2cc(C(=O)N3CCc4ccccc43)c(=O)oc12	4.0%	3.6%
CCCOc1ccc(-c2nnn(CC(=O)c3c[nH]c4ccccc34)n2)cc1	7.94µM*	1.9%
Cc1ccc(C(=O)c2c(C)oc3c2C(=O)C(=O)c2ccccc2-3)cc1	?	-4.3%
COc1ccccc1N1CCN(C(=O)c2ccc3nc(-c4ccco4)c(-c4ccco4)nc3c2)CC1	?	12.6µM*
O=C(Oc1ccc(NC2=C(Cl)C(=O)c3ccccc3C2=O)cc1)c1ccc([N+](=O)[O-])cc1	12.6µM*	-3.1%
Cc1ccc(-c2nnn(CC(=O)N(c3ccccc3)C(C(=O)NC(C)(C)C)c3cccs3)n2)o1 (stereo not drawn)	6.31µM*	0.4%
Cc1ccc(S(=O)(=O)c2c(Nc3ccccc3)sc(C(=O)c3ccc4c(c3)OCO4)c2N)cc1	7.94µM*	-3.7%
O=C(NN1C(=O)c2cc(Br)ccc2NC1c1cc(Br)cc(Br)c1O)c1ccncc1 (stereo not drawn)	10µM*	-10.5%
CCOC(=O)c1cc(S(=O)(=O)Nc2ccc(C)cc2Cl)[nH]n1	3.5%	-1.5%
CCOc1ccccc1NC(=O)c1cc2c(=O)n(Cc3cccnc3)ccc2nc1C	-7.3%	-1.1%
COc1ccccc1NS(=O)(=O)c1ccc(N/N=C(\C)C(C)C)c([N+](=O)[O-])c1	-2.5%	-4.6%
O=c1c(CCc2ccccc2)nc2cncnc2n1Cc1ccccc1	3.16µM*	2.8%
Cc1c(C(=O)N2CCOCC2)oc2c1-c1nn(CC(=O)NCc3ccccc3)cc1CC2	-6.6%	-2.6%
COC(=O)C(Cc1c[nH]c2ccccc12)NC(=O)COc1cccc(C)c1 (stereo not drawn)	-1.5%	-3.6%
Cc1ccc(-c2csc(-c3c(N)c(C(=O)c4ccc5c(c4)OCO5)n4ccccc34)n2)cc1	?	-1.6%
O=c1c2ccccc2nc(SCc2cc([N+](=O)[O-])cc3c2OCOC3)n1-c1ccccc1	12.6µM*	-2.5%
